Laboratory results taken from PubChem BioAssay.
Activity calls are given as the source filed them.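 Rule for the calls, unless noted: active = compounds killing one labelled cell type while sparing the other, by normalised counts and ratio limits, not self-fluorescent; inactive = the rest.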

Columns and labels:
[1] = system: Neuropilin-2 / VEGF-C interaction (human); test: inhibitors of NRP2–VEGF-C binding, biochemical, microplate binding format, z-score (AID 743281; call rule not given here); conditions: microplate NRP2/VEGF-C binding assay; stronger effect = lower value
[2] = modulation of C. elegans fzo-1 (AID 1259413; call rule not given here;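 note: fzo-1 mutant C. elegans worms in liquid wells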); conditions: C. elegans fzo-1 modulator screen, mean read-out; stronger effect = higher value
[3] = differential killing of epithelial or mesenchymal cells, primary screen, imaging, PC-3E GFP, TEM4-18 mCherry, co-culture (AID 1345086); conditions: imaging cell counts, at 1 µM; for red/green cell ratio (normalised): actives lie on both sides, counts scaled to control wells, 1 = unselective;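 for all read-outs here: cells exposed to compound for 72 h before imaging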;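 for red/green cell ratio (normalised): normalised mesenchymal count divided by normalised epithelial count so high means epithelial killing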
[4] = measured here: epithelial PC-3E GFP cell survival
[5] = measured here: mesenchymal TEM4-18 mCherry cell survival

SMILES	outcome [1]	mean signal [2]	red/green cell ratio (normalised) [3]	normalised cell number [3, 4]	normalised cell number [3, 5]
CC(=O)O[C@]1(C(C)=O)CC[C@H]2[C@@H]3C=C(C)C4=CC(=O)CCC4(C)[C@H]3CCC21C (stereo not given in full)	inactive	261 (inactive)	–	–	–
COc1cc(OC)c2c(=O)c(OC)c(-c3ccccc3)oc2c1	–	–	0.85 (inactive)	1.32	1.13
CN(C(=O)c1ccccc1)C1C(O[C@@H]2OC(COS(=O)(=O)O)C(NC(=O)c3ccccc3)[C@H](OS(=O)(=O)O)[C@H]2OS(=O)(=O)O)OC2C[C@@H](NC(=O)c3ccccc3)[C@@H](OC3C(NC(=O)c4ccccc4)C[C@@H](NC(=O)c4ccccc4)[C@H](OS(=O)(=O)O)[C@H]3OS(=O)(=O)O)OC2C1OS(=O)(=O)O (stereo not given in full)	–	–	1 (inactive)	1.06	1.06
C=C1OC(=O)[C@]2([C@H](C)C=CC(=O)[C@H]2O)[C@H]1O	–	–	1.05 (inactive)	1.08	1.14
C=C(C)[C@@H]1CC[C@]2(C)CC[C@]3(C)[C@@H](CCC4[C@@]5(C)CC[C@H](O)C(C)(C)C5CC[C@]43C)C12 (stereo not given in full)	–	–	1.12 (inactive)	0.95	1.07
CC(=O)N[C@@H]1[C@@H](OC(C)C(=O)O)[C@H](O)[C@@H](CO)O[C@H]1O (stereo not given in full)	–	–	0.95 (inactive)	1.06	1
O=C(O)c1cc(O)c2c(c1)[C@@H]([C@@H]1c3cc(C(=O)O)cc(O)c3C(=O)c3c(O[C@H]4O[C@H](CO)[C@@H](O)[C@H](O)[C@H]4O)cccc31)c1cccc(O[C@H]3O[C@H](CO)[C@@H](O)[C@H](O)[C@H]3O)c1C2=O	–	–	0.83 (inactive)	1.02	0.84
NC(=O)c1cc(F)c(F)cc1F	–	–	0.98 (inactive)	1.12	1.09
Nc1ccc2ccccc2c1S(=O)(=O)O	–	–	0.94 (inactive)	1.03	0.97
O=C1C=CC2(Oc3cccc4cccc(c34)O2)[C@H]2[C@H]1[C@@H](O)CC[C@H]2O	–	–	1.07 (inactive)	0.95	1.01
CC1CC(=O)c2c(cc3c(-c4c(O)cc(O)c5c(O)c6c(cc45)OC(C)CC6=O)c(O)cc(O)c3c2O)O1 (stereo not given)	–	–	0.92 (inactive)	1.06	0.98
CC(=O)O[C@H]1CC[C@@]2(C)C(CC[C@]3(C)C2CC=C2C4CC(C)(C)CC[C@]4(C)CC[C@]23C)C1(C)C (stereo not given in full)	–	–	1.1 (inactive)	1.04	1.15
O=C1CC[C@]23/C=C/C(=O)NCCCCNCCCNC(=O)/C=C/c4ccc(c2c4)O[C@@H]3C1	–	–	0.81 (inactive)	1.1	0.89
CC(C)(O)CC[C@@H](O)[C@](C)(O)C1CC[C@@]2(O)C3=CC(=O)C4C[C@@H](O)[C@@H](O)C[C@]4(C)C3CC[C@]12C (stereo not given in full)	–	–	0.93 (inactive)	0.94	0.88
O=c1c(O)c(-c2ccc(O)c(O)c2)oc2c(O[C@@H]3O[C@H](CO)[C@H](O)[C@@H](O)[C@H]3O)c(O)cc(O)c12	–	–	0.95 (inactive)	1.06	1.01
CCC(/C=C/[C@@H](C)[C@H]1CCC2C3CC=C4C[C@@H](O)CC[C@]4(C)C3CC[C@@]21C)C(C)C (stereo not given in full)	–	–	1.07 (inactive)	1.13	1.2
C[C@H]1C(=O)CCC2[C@]3(C)CC[C@@]4(C)C5CC(C)(C)CC[C@]5(C)CC[C@]4(C)C3CC[C@@]21C (stereo not given in full)	–	–	1.06 (inactive)	1.06	1.13
CN(C(=O)OCc1ccccc1)C1C(O[C@@H]2OC(COS(=O)(=O)O)C(NC(=O)OCc3ccccc3)[C@H](OS(=O)(=O)O)[C@H]2OS(=O)(=O)O)OC2C[C@@H](NC(=O)OCc3ccccc3)[C@@H](OC3C(NC(=O)OCc4ccccc4)C[C@@H](NC(=O)OCc4ccccc4)[C@H](OS(=O)(=O)O)[C@H]3OS(=O)(=O)O)OC2C1OS(=O)(=O)O (stereo not given in full)	–	–	0.95 (inactive)	1.05	1
O=C(NCc1ccccc1)C1O[C@H](NCc2ccccc2)[C@@H](O)[C@@H](O)C1O (stereo not given in full)	–	–	1.04 (inactive)	1.09	1.13
COc1cc(C(=O)O)cc(C)c1C(=O)CC(C)O (stereo not given)	–	–	0.9 (inactive)	1.04	0.94
O=C(Nc1ccc(Cl)cc1)Nc1ccc(CO)cc1	–	–	0.86 (inactive)	1.29	1.11
O=C(Nc1ccccc1)Nc1ccc(CO)cc1	–	–	0.81 (inactive)	1.24	1.01
C[C@H]1[C@H](C)CC[C@]2(C(=O)O)CC[C@]3(C)C(=CCC4[C@@]5(C)C[C@@H](O)[C@H](O)[C@@](C)(CO)C5[C@H](O)C[C@]43C)[C@H]12 (stereo not given in full)	–	–	1.27 (inactive)	0.92	1.17
c1ccc(OCC2CCNC2)cc1 (stereo not given)	–	–	0.83 (inactive)	1.17	0.97
C=C1C/C=C(\C)CC[C@@H]2[C@@H]1CC2(C)C	–	–	1.09 (inactive)	0.98	1.07
Cc1cn(CC(=O)O)c(=O)[nH]c1=O	–	–	0.86 (inactive)	1.15	0.99
CC(C)=CCCC(C)[C@@H]1CC[C@]2(C)C3=C(CC[C@@]12C)C1(C)CC[C@H](O)C(C)(C)C1CC3 (stereo not given in full)	–	–	0.9 (inactive)	1.09	0.98
